Assay results as given in ChEMBL document CHEMBL1157539, “Thousands of chemical starting points for antimalarial lead identification” (Nature, 2010).

Columns and labels:
Type in all cases: functional
[1] = tested on: Plasmodium falciparum; assay: GSK_TCMDC: Inhibition of Plasmodium falciparum 3D7 in whole red blood cells, using parasite LDH activity as an index of growth. Test compounds present at 2uM
[2] = tested on: Plasmodium falciparum; assay: GSK_TCMDC: Inhibition of Plasmodium falciparum Dd2 in whole red blood cells, using parasite LDH activity as an index of growth. Test compounds present at 2uM
[3] = tested on: HepG2; assay: GSK_TCMDC: Percent inhibition of human HepG2 cell line. Test compounds present at 10uM.

| SMILES | Inhibition [1] | Inhibition [2] | Inhibition [3] |
| --- | --- | --- | --- |
| COc1cc2nc(Nc3ccc(N4CCOCC4)cc3)nc(N)c2cc1OC.Cl | 95% | 10% | 8% |
| CC(C)N1CCN(CCCNc2c3ccccc3nc3ccccc23)CC1.Cl | 100% | 1% | 29% |
| Cc1[nH]n(-c2cccc(Cl)c2)c(=O)c1-c1ccc(Cl)cc1 | 99% | 41% | 0% |
| CCC(NC[C@@H](O)[C@H](Cc1ccccc1)NC(=O)c1cc(C2CCCC2)cc(N2CCCC2=O)c1)c1cccc(Cl)c1.Cl (stereo not given in full) | 100% | 97% | 7% |
| NC(=O)C1CCN(Cc2cccc(-c3cccc(-c4nc5cc(F)ccc5[nH]4)c3)c2)CC1.O=C(O)C(F)(F)F | 100% | 7% | 15% |
| O=C(NCc1ccc(C(=O)NC2CCCCCC2)cc1)c1ccc(O)c(-c2ccc(Cl)c(Cl)c2)c1 | 83% | 21% | 0% |
| Cl.N#Cc1cccc(-c2ccc(C(=O)Nc3ccc4c(c3)CCN(C3CCC3)CC4)cn2)c1 | 96% | 5% | 26% |
| COc1ccc(CCNCCCCNCCc2ccc(OC)c3ccccc23)c2ccccc12.CS(=O)(=O)O | 100% | 33% | 100% |
| CCCN(CCC)S(=O)(=O)c1ccc(C(=O)Nc2nc3ccc(-c4cc(=O)[nH]c(Nc5ccccc5Cl)n4)cc3[nH]2)cc1 | 100% | 98% | 1% |
| COc1c(CN2CCCC2)cccc1-c1cc2c(-c3ccc(C(=O)O)c(C(C)C)c3)ccnc2[nH]1.O=C(O)C(F)(F)F | 99% | 98% | 56% |
| Cn1cccc1CCNCc1ccc(-c2cccc(-c3nc4ccccc4[nH]3)c2)cc1.O=C(O)C(F)(F)F | 88% | 66% | 1% |
| CCn1cc(C(=O)O)c(=O)c2cc(F)c(N3CCN(S(=O)(=O)c4ccc(N)cc4)CC3)cc21 | 90% | 79% | 0% |
| O=C(N[C@H]1CCN(CCc2ccc(O[C@H]3CCNC3)cc2)C1)c1ccc(Cl)c(Cl)c1.O=C(O)C(F)(F)F | 96% | 5% | 18% |
| CCCCCCN1CCCN(Cc2cccc(C(=O)Nc3ccc(C(C)(C)C)cc3)c2)CC1.O=C(O)C(F)(F)F | 93% | 23% | 41% |
| O=C(NCc1ccc(F)cc1)Nc1ccc(-c2ccc(-c3nc4ccccc4[nH]3)cc2)cc1 | 100% | 98% | 43% |
| O=c1cc(NCCCNCc2cc(Cl)c(Cl)cc2Cl)[nH]c2ccccc12 | 93% | 20% | 7% |
| Cc1ccc(Nc2nc(C)cc(NCc3ccc(-n4ccnc4)cc3)n2)cc1 | 100% | 100% | 33% |
| CC(C)CNC(=O)c1cncc(-c2ccc(CNCCCc3ccccc3)cc2)c1.O=C(O)C(F)(F)F | 100% | 73% | 28% |
| COc1ccc(Cn2cncc2CN(CCC(C)C)C(=O)c2ccc(Cl)nc2Cl)cc1.O=C(O)C(F)(F)F | 87% | 61% | 19% |
| CC(=O)CC(=O)N1CCN(c2ccccc2)CC1 | 85% | 0% | 54% |

| SMILES | Inhibition [1] | Inhibition [2] | Inhibition [3] |
| --- | --- | --- | --- |
| CC(=O)Nc1ccc(C(=O)Nc2cccc(-c3ccc(-c4nc5ccccc5[nH]4)cc3)c2)cn1 | 100% | 93% | 12% |
| CCCCCCCCOc1ccc(N2C(N)=NC(N)=NC2(C)C)cc1.Cl | 100% | 0% | 31% |
| COc1ccc(Nc2nccc(-c3ccc4c(-c5ccsc5)cnc(N)c4c3)n2)cc1 | 100% | 98% | 38% |
| Cc1ccc(-n2c(=O)c3c(n4c(SC(C)C)nnc24)-c2ccccc2CC32CCCCC2)cc1 | 95% | 88% | 8% |
| COc1ccc(S(=O)(=O)NC2CCN(c3cc(C)nc(Nc4cccc(C#N)c4)n3)CC2)cc1.O=C(O)C(F)(F)F | 88% | 55% | 9% |
| O=C(Nc1ccsc1)Nc1cccc(-c2ccc(-c3nc4cc(C(F)(F)F)ccc4[nH]3)cc2)c1 | 99% | 36% | 45% |
| Cc1cc2c(cc1C(F)(F)F)N(C(=O)Nc1cnc(OCCN(C)C)c(C(F)(F)F)c1)CC2 | 88% | 25% | 28% |
| CC(C)[C@H]1CC[C@H](C)C[C@@H]1OC(=O)N[C@@H](Cc1ccc(O)cc1)C(=O)NC1CCN(Cc2ccc(OCCCN(C)C)cc2)C1 (stereo not given in full) | 99% | 64% | 27% |
| Cc1nc2ccccc2c(=O)n1/N=C/c1ccccc1[N+](=O)[O-] | 94% | 26% | 0% |
| C=CCOc1cccc2c1CCN(CCN1CCC(NC(=O)c3ccc(-c4ccc(Cl)cc4)cc3)CC1)C2 | 93% | 22% | 35% |
| CN1CCCC(CN2CCN(Cc3cccc(-c4cccc(-c5nc6ccccc6[nH]5)c4)c3)CC2)C1.O=C(O)C(F)(F)F (stereo not given) | 100% | 99% | 45% |
| COc1ccc(Nc2ncc3c(-c4cccc(NC(=O)CC(C)C)c4)c[nH]c3n2)cc1OC | 100% | 71% | 37% |
| Cc1cccc(CNc2nc(C)cc(N[C@@H](Cc3ccccc3)C(=O)NC3CCCC3)n2)c1.O=C(O)C(F)(F)F | 100% | 97% | 51% |
| COc1ccc(Cl)cc1C(=O)Nc1ccc(-c2nc3ccccc3[nH]2)cc1 | 92% | 39% | 42% |
| Cc1[nH]c(C)c(-c2ccc(Oc3ccc(O)cc3)cc2)c(=O)c1Cl | 91% | 87% | 0% |
| Cc1[nH]c(C)c(-c2ccc(Oc3cccc(Cl)c3)cc2)c(=O)c1Br | 98% | 97% | 46% |
| Cc1ccc2[nH]c(-c3cc(-c4ccc(OCc5ccccc5)cc4)cnc3N)nc2c1.O=C(O)C(F)(F)F | 91% | 87% | 33% |
| COCCNCc1cccc(-c2ccc3c(Nc4ccc(F)cc4Cl)ccnc3c2)c1 | 100% | 100% | 8% |
| Cc1ccc(CNC(=O)c2ccc(CN3CCCN(Cc4ccsc4)CC3)cc2)cc1.O=C(O)C(F)(F)F | 93% | 0% | 16% |
| O=C(NCCCCNCC(Cc1cccc([O-])c1)c1ccccc1)c1ccc(NC(=O)c2ccc(Cl)cc2)cc1.[Na+] (stereo not given) | 96% | 1% | 0% |

| SMILES | Inhibition [1] | Inhibition [2] | Inhibition [3] |
| --- | --- | --- | --- |
| CCc1sc(N2CCN(C)CC2)nc1C(=O)Nc1ccc(F)cc1C(F)(F)F.O=C(O)C(F)(F)F | 100% | 98% | 0% |
| COc1ccc(CNc2nccc3ccc(-c4ccc(N)nc4)cc23)cc1.O=C(O)C(F)(F)F | 93% | 49% | 7% |
| CN1CCCC1CCOc1ccc2c(c1)N(C(=O)Nc1cc(Br)cc(C(F)(F)F)c1)CC2.O=C(O)C(F)(F)F (stereo not given) | 100% | 97% | 13% |
| Cl.N=C1N=C(N)NCN1OCc1ccc(Cl)c(Cl)c1 | 95% | 4% | 14% |
| CCC(C)c1ccc(O)c(NC(=O)c2cncc(Br)c2)c1 (stereo not given) | 100% | 16% | 0% |
| O=C(Nc1ccc(OC2CCN(Cc3ccco3)C2)c(Cl)c1)c1ccc2ncccc2c1.O=C(O)C(F)(F)F (stereo not given) | 92% | 42% | 1% |
| CC1(C)N=C(N)N=C(N)N1c1ccc(Cl)c(Cl)c1.Cl | 95% | 56% | 67% |
| Cn1c(NC(=O)C2CCC(CNC(=O)c3ccc(O)c(-c4cccc([N+](=O)[O-])c4)c3)CC2)nc2ccccc21 (stereo not given) | 95% | 97% | 6% |
| COc1ccccc1CCNc1nc(C)cc(N[C@@H](Cc2ccccc2)C(=O)NCCCOC(C)C)n1.O=C(O)C(F)(F)F | 99% | 32% | 10% |
| O=C(Cn1c(CCc2cccc(F)c2F)nc(=O)c2cccnc21)N(Cc1ccc(-c2ccc(C(F)(F)F)cc2)cc1)C1CCN(C2CCOCC2)CC1.O=C(O)C(O)C(O)C(=O)O | 94% | 67% | 100% |
| CCC(CO)NCC(O)Cn1c2ccc(Br)cc2c2cc(Br)ccc21 (stereo not given) | 100% | 87% | 18% |
| CC(N)(Cc1ccc(O)cc1)c1nnn[nH]1 (stereo not given) | 93% | 2% | 7% |
| O=C(NCc1ccc(F)cc1)Nc1cccc(-c2ccc(-c3nc4cc(F)ccc4[nH]3)cc2)c1 | 100% | 96% | 7% |
| O=C(NCC1CN(Cc2ccc(N3CCCC3)o2)CCCO1)c1ccc2c(c1)OCO2.O=CO (stereo not given) | 83% | 70% | 0% |
| CC(C)(C)NS(=O)(=O)c1cc(C(=O)N2CCC(CCN3CCC(C(=O)c4ccc(F)cc4)CC3)(c3cccc(F)c3)CC2)c(Cl)cc1F | 99% | 99% | 0% |
| CCNC(=O)c1ccc2c(c1)c(C)c(C)n2Cc1ccc(F)cc1 | 93% | 91% | 25% |
| CN1CCCN(Cc2ccc(-c3ccc(NC(=O)c4ccc(Cl)cc4)cc3)cc2)CC1.O=C(O)C(F)(F)F | 96% | 67% | 58% |
| CCc1cc2c(Sc3nnc(N)s3)ncnc2s1 | 99% | 65% | 0% |
| CC(C)c1ccc(NC(=O)c2cccc(CN3CCCN(Cc4cccc(C#N)c4)CC3)c2)cc1.O=C(O)C(F)(F)F | 93% | 15% | 48% |
| Cc1cccc2nc(-c3ccc(-c4cccc(CNCC5CCCO5)c4)cc3)[nH]c12.O=C(O)C(F)(F)F (stereo not given) | 100% | 50% | 18% |
